Structures are written as SMILES. Among all 310,000 compounds or so, about 14,000 (4.5%) showed an effect of 50% or more. Effects have a minus sign here. The full list was thinned out, with strong results kept by preference.

The values that follow come from paper PMC4336329 (PLoS ONE, 2015).
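Note: peak tail current of the secondary pulse compared with the same well before compound.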

Chain of human ether-à-go-go-related gene (hERG) potassium channel (Q12809 whole entry, looked up): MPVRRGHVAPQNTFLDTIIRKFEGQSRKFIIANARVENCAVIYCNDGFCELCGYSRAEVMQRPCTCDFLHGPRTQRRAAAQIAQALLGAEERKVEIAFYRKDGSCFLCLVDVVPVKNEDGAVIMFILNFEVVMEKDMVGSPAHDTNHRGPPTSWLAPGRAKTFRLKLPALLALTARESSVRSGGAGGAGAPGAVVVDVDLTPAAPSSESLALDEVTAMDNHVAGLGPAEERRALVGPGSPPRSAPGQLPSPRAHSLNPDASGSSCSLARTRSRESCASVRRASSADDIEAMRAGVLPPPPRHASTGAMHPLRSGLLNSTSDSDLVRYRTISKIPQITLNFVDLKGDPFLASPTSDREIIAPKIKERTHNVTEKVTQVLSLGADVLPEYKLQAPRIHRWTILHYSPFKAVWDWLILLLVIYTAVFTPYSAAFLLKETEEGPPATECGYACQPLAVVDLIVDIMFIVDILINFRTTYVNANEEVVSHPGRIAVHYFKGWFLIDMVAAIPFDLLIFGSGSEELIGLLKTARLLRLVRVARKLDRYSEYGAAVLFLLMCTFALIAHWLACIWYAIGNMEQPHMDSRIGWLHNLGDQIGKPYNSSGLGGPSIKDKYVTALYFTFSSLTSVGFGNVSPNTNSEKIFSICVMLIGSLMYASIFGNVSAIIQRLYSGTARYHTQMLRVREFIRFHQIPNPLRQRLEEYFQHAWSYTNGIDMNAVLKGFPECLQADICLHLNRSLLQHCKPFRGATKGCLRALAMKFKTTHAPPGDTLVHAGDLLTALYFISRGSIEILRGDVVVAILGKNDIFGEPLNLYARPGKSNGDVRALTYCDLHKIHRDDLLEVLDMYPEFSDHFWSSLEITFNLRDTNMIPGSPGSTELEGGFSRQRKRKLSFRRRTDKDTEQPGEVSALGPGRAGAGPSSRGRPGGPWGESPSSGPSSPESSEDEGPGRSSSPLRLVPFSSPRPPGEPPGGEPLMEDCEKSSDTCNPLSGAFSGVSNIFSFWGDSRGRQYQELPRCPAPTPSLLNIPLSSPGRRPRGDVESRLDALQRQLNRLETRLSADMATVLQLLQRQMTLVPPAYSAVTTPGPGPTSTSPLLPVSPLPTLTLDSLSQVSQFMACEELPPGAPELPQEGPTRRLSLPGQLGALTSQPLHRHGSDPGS

This assay has as its target human ether-à-go-go-related gene (hERG) potassium channel (human, UniProt Q12809). Nature of the assay: primary screen, population patch clamp on CHO cells stably expressing hERG; higher = less effect of the substance.
As to `Cc1ccc2ccc(C(Nc3ccccn3)c3ccccc3)c(O)c2n1` (stereo not shown), the “hERG current change (%, negative = inhibition) at 10uM” value came out at -3.72%.
Then `Cc1ccccc1-c1nc(CS(=O)(=O)CC(=O)NCCN2CCCC2)c(C)o1`, with -10.4%; and `Cc1cc(Cl)ccc1OCC(=O)OCC(=O)NC1CCS(=O)(=O)C1` (stereo not shown), with -12.2%.
Then `CCOC(=O)c1c(CSc2nc(C)cc(C)c2C#N)n(C)c2cc(Br)c(OC(C)=O)cc12`, with 8.76%; and `CC(NCCC(Cc1ccccc1)c1ccco1)c1ccccc1` (stereo not shown), with -22%; and `O=C(COc1ccc(Br)cc1)N1CCN(Cc2c[nH]c3ccccc23)CC1.O=C(O)C(=O)O`, with -57.9%.
Next, `O=C(CCCCCN1C(=O)CCC1=O)Nc1ccc(Cl)c(C(F)(F)F)c1`: -58.7%; `COc1ccc(N=c2cc(-c3ccc(OC)cc3)oc3ccccc23)cc1`: 4.41%.
Regarding `CC(=O)Nc1ccc(NC(=O)C2CCN(c3c(Cc4ccccc4)c(C)nc4ncnn34)CC2)cc1`, the “hERG current change (%, negative = inhibition) at 10uM” value came to 2.74%.
Then `O=c1nc2ccccc2c2n1CC(CN1CCN(c3ccc(F)cc3)CC1)N2` (stereo not shown), with -68.6%; and `Nc1cc(C(=O)OCC(=O)c2ccc(CC(=O)N3CCOCC3)s2)ccc1Cl`, with -27.8%.
Then `Cc1nn(-c2ccccc2)c(C)c1-c1cc(C(=O)N/N=C/c2cccnc2)[nH]n1`, with -18.7%; and `CC(=O)N1c2ccc(S(=O)(=O)N3CCCC3C(=O)NCc3ccc(Cl)cc3)cc2CC1C` (stereo not shown), with -62.9%; and `c1ccc(CNCCC(Cc2ccccc2)c2ccco2)cc1` (stereo not shown), with -54.8%.
Next, `O=C(Cc1ccc(S(=O)(=O)N2CCOCC2)s1)NCCOc1ccccc1`: -8.35%.
`CC(C(=O)Nc1ccccc1-c1ccccc1)N1CCN(S(=O)(=O)c2ccccc2)CC1` (stereo not shown): the “hERG current change (%, negative = inhibition) at 10uM” value is given as -14.3%.
Then `N#Cc1c(Nc2cccc(F)c2)sc2c(O)cc(=O)[nH]c12`, with 27.3%; and `OCCN1CCN(c2nc(-c3ccccc3)c3cc(Cl)ccc3n2)CC1`, with -26.2%.
With `COc1ccc(CCC(=O)N(c2nnc(-c3cccnc3)s2)C(C)C)cc1.Cl`, the “hERG current change (%, negative = inhibition) at 10uM” value is listed as -49.6%.
As for `COc1ccc(-c2csc(-c3cc4ccccc4oc3=N)n2)cc1`, the “hERG current change (%, negative = inhibition) at 10uM” value is listed as -4.44%.
Next, `COCC1CCCCC1OS(N)(=O)=O` (stereo not shown): 5.38%.
Turning to `COc1ccc(C2c3[nH]c4ccccc4c3CCN2CCCn2cccn2)c(F)c1` (stereo not shown), the “hERG current change (%, negative = inhibition) at 10uM” value amounted to -3.85%.
For `CCOC(=O)N1CCN(Cc2nc3cc(NC(C)=O)ccc3n2CC)CC1`, the “hERG current change (%, negative = inhibition) at 10uM” value was 14.9%.
As for `CCN(CC)CC(=O)NN=C(c1ccccc1)c1ccccc1`, the “hERG current change (%, negative = inhibition) at 10uM” value is -77.6%.
Then `O=C1CC(=C(c2ccccc2)c2ccccc2)C(=O)N1CCCN1CCN(c2cccc(Cl)c2)CC1`, with 1.35%.
